Reference: PubChem BioAssay (NCATS)
Where “and” joins values, the source holds several entries; their conditions need not be identical. Equal values may be shown once. Inconclusive results are not listed. Where a call stands in place of a potency, no number is given. Calls of active or inactive are those of the source. Unless noted, calls come from the whole dose curve; as a rule, active = well fitted curve in the direction sought with a large enough effect; inconclusive = small, poorly fitted or top-dose-only effect, or another doubt; inactive = no such curve, though single readings can be large; an effect the other way counts as inactive or inconclusive.

Tests used:
[1] = target: Cytochrome P450 1A2 (Homo sapiens) (UniProt P05177); assay: p450-cyp1a2 (AID 410; calls by dose curve; note: potency is the fitted concentration of half-maximal effect)
Outline: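 20nM CYP1A2 with 100uM Luciferin-ME (at Km) in 100mM KPO4; compound preincubated 10 min, NADPH regeneration added, 60 min at room temperature. Luciferin quantified by luminescence after detection reagent; normalized to 57 uM furafylline.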

[2] = NFAT Signaling Pathway (AID 444; active = well fitted curve in either direction with a large enough effect, not every such curve was filed as active;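 note: carbachol stimulus at about its EC50 of 1 µM final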); conditions: Jurkat NFAT-bla M1, carbachol, beta-lactamase ratio, 5 h; at 38 µM (top of the series)
Outline: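 Jurkat cells with NFAT-driven β-lactamase reporter and co-expressed M1 receptor, stimulated with carbachol (final 1 uM, ~EC50), compound titration, 5 h at 37 °C. CCF4 loaded 1 h at RT; 460/530 nm ratio gave %activity and AC50.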

[3] = Stat Signaling Pathway (AID 446; active = well fitted curve in either direction with a large enough effect, not every such curve was filed as active;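 note: ME-180 cervical cancer cells given 40 pM IL-6 alongside compound; SIE-controlled beta-lactamase reporter measured as 460/530 nm FRET emission ratio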); conditions: ME-180 SIE beta-lactamase reporter, IL-6 stimulated, 5 h; at 38 µM (top of the series)
Outline: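 Reporter line: ME-180 cervical carcinoma, SIE-beta-lactamase. Treatment: compound with 40 pM IL-6, 5 hrs, 37 C, in low-serum OPTI-MEM with 10 mM HEPES pH 7.3. Detection: 460/530 nm fluorescence.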

[4] = target: Glucocorticoid receptor (Homo sapiens) (UniProt P04150); assay: GR-GFP Redistribution (AID 450;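 active = compounds whose dose series gives a full or clear partial fitted curve of increased nuclear translocation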; note: potency is the fitted concentration of half-maximal effect); conditions: U2OS GR-GFP nuclear translocation, laser cytometry, 2 h
[5] = target: Glucocorticoid receptor (Homo sapiens) (UniProt P04150); assay: GR-EFC Redistribution (AID 451; calls by dose curve; note: potency is the fitted concentration of half-maximal effect); conditions: CHO-K1 GR-EFC translocation, beta-gal luminescence, 2 h
Outline: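 CHO-K1 cells expressing nuclear EA and GR-ED fragments of b-gal; compounds titrated up to 46 uM final, 2 h at 37 C. GR nuclear translocation read as complemented b-gal luminescence after 1 h RT detection.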

[6] = target: Mitogen-activated protein kinase 10 (Mus musculus) (UniProt Q61831); assay: JNK3 AlphaScreen Assay (AID 530; active = well fitted curve in either direction with a large enough effect, not every such curve was filed as active;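 note: kinase came from lysate of stimulated human HepG2 cells; signal reports phosphorylation of biotinylated GST-cJun 1-79 at Ser73 with 10 µM ATP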)
Outline: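 Pre-activated (IL-1β/TNFα) JNK3 in HepG2 lysates phosphorylates biotin-GST-cJun(1-79), 10 uM ATP; anti-phospho-cJun(Ser73) AlphaScreen read at room temperature, pH 7.6 Tris buffer. Compounds pre-incubated 15 min as titrations.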

[7] = target: 3',5'-cyclic-AMP phosphodiesterase 4B (Homo sapiens) (UniProt Q07343); assay: qHTS Assay for Inhibitors of PDE-IV (AID 607; active = well fitted activation curve with a large enough effect in the main read-out, with a control signal flat, not every such curve was filed as active)
Outline: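 Cell-based read-out of cAMP via a modified cyclic nucleotide-gated channel and membrane potential dye (535/590 nm) in HEK293 cells expressing PDE4 endogenously. Compounds tested up to 22.9 uM final; 100 uM RO 20-1724 reference.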

[8] = target: Guanine nucleotide-binding protein G(i) subunit alpha-1 (Homo sapiens) (UniProt P63096); assay: qHTS Assay for Inhibitors of RGS12 GoLoco Motif Activity (Green Fluorophore) (AID 879);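 note: negative values mean loss of peptide binding seen as reduced polarization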
Outline: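 Fluorescence polarization assay: 50 nM Gαi1 with 10 nM FITC-labeled RGS12 GoLoco peptide in 10 mM Tris pH 7.5, 150 mM NaCl, 0.1 mM GDP, 0.05% NP40, 10 min at room temperature with compound.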

[9] = target: Pyruvate kinase (Leishmania mexicana) (UniProt Q27686); assay: qHTS Validation Assay for Inhibitors of Leishmania Mexicana Pyruvate Kinase (AID 945)
Outline: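 Eight-point qHTS titrations in triplicate, data normalized to DMSO neutral control. Reaction: 0.2 nM LmPYK E451W mutant, 0.5 mM PEP, 0.1 mM ADP, 7 mM MgCl2, pH 7.2, one hour at room temperature; luminescent ATP detection.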

[10] = target: Alpha-galactosidase A (Homo sapiens) (UniProt P06280); assay: Counterscreen for Glucocerebrosidase Inhibitors: qHTS Assay for Human alpha-Galactosidase at pH 4.5 (AID 992)
Outline: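 Quantitative HTS: compounds tested from 0.7 nM up to 77 uM against 2 nM enzyme with 80 uM 4-MU alpha-D-galactopyranoside. The 20 min room-temperature reaction is stopped with 1M NaOH/1M glycine, pH 10.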

[11] = target: alpha-glucosidase (Oryza sativa, rice) (UniProt Q653V4); assay: Counterscreen for Glucocerebrosidase Inhibitors: qHTS Assay for Rice alpha-Glucosidase at pH 5.0 (AID 997)
Outline: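 Rice alpha-glucosidase (4 nM final) with 400 uM 4-methylumbelliferyl-alpha-D-glucopyranoside in citrate buffer pH 5.0, 20 min at room temperature, stopped at pH 10; fluorescence 365/440 nm, compounds 0.7 nM–77 uM, AC50 from Hill fits.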

[12] = Validation of Assay for Modulators of Lamin A Splicing (AID 1459; active = well fitted curve in the direction sought with a large enough effect in the signal ratio; the % refers to the signal ratio;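 note: cells exposed to compound for two days before reading; ratio rise marks activators and ratio drop marks inhibitors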)
Outline: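 Splicing correction is reported by an EGFP-containing lamin A minigene in stably transfected S3 HeLa cells, while DsRed2 controls for viability and nonspecific signal. Cells are exposed to compounds for 48 hrs before the GFP over RFP ratio is taken.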

[13] = qHTS Assay for Lipid Storage Modulators (AID 1519; calls by dose curve); conditions: Drosophila S3 cells, BODIPY lipid droplet/cell ratio, laser cytometry, cells loaded with oleic acid
Outline: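 Cells seeded at 5,000 per well were treated with compounds over a concentration series and loaded with oleic acid (400 uM, as added). Lipid droplet fluorescence (488 nm excitation, 500-530 nm channel) was read by laser-scanning cytometry and normalized to 20 uM Triacsin C.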

[14] = target: DNA repair nuclease/redox regulator APEX1 (Homo sapiens) (UniProt P27695); assay: qHTS Validation Assay for Inhibitors of the Human Apurinic/apyrimidinic Endonuclease 1 (APE1) (AID 1705;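 note: TAMRA fluorescence gain over two minutes as APE1 cuts a quenched THF abasic duplex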)
Outline: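 Endonuclease activity of human APE1 is followed as dequenching when the enzyme incises a tetrahydrofuran abasic site in a short duplex labelled 5'-TAMRA/3'-BHQ-2 (50 nM final), after 15 min enzyme–compound preincubation at room temperature.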

[15] = target: Endonuclease 4 (Escherichia coli (strain K12)) (UniProt P0A6C1); assay: Counterscreen for APE1 Inhibitors: qHTS Validation Assay for Inhibitors of Endonuclease IV (AID 1708)
Outline: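 E. coli EndoIV at 2 nM final, preincubated 15 min at room temperature with compound, then 50 nM TAMRA/BHQ-2 THF abasic-site duplex added. Buffer: 50 mM Tris-HCl pH 7.5, 50 mM NaCl, 2 mM MgCl2, 1 mM DTT, 0.01% Tween-20. Kinetic fluorescence increase, third minus first read.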

[16] = qHTS for differential inhibitors of proliferation of Plasmodium falciparum line GB4 (AID 1816); conditions: Potency: Plasmodium falciparum GB4 proliferation inhibition;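 note: potency is the fitted concentration of half-maximal effect; parasite growth measured after 72 h incubation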
[17] = qHTS for differential inhibitors of proliferation of Plasmodium falciparum line 3D7 (AID 1876);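 note: parasite growth measured after three days of culture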
[18] = qHTS for differential inhibitors of proliferation of Plasmodium falciparum line D10 (AID 1877);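 note: parasites grown with compound for 72 h before DNA staining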
[19] = qHTS for differential inhibitors of proliferation of Plasmodium falciparum line Dd2 (AID 1882); conditions: Potency: Plasmodium falciparum Dd2 proliferation inhibition; note: nearly all actives have a fitted effect of over 65% in size
Outline: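 Dd2-infected erythrocytes (0.3% parasitemia, 2.5% hematocrit final) incubated with compound 72 h at 37 C, 5% CO2; lysed with saponin/Triton buffer containing SYBR Green I, incubated overnight in the dark, then read by fluorescence (485/535 nm). Normalized to 0.29 uM artemisinin and DMSO.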

[20] = qHTS for differential inhibitors of proliferation of Plasmodium falciparum line W2 (AID 1883); conditions: Potency: Plasmodium falciparum W2 proliferation inhibition;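 note: potency is the fitted concentration of half-maximal effect; parasites grown with compound for 72 h before lysis and staining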
[21] = qHTS for differential inhibitors of proliferation of Plasmodium falciparum line HB3 (AID 1886); conditions: Potency: Plasmodium falciparum HB3 proliferation inhibition;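 note: parasites grown with compound for 72 h before SYBR Green readout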
[22] = target: Ferritin light chain (Equus caballus) (UniProt P02791); assay: qHTS Validation Assay for Identification of Novel General Anesthetics (AID 2323)
Outline: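 Apoferritin from horse spleen (10 uM) was mixed with 1-aminoanthracene at 50% saturation in PBS, then compounds were added. After 10 min at room temperature, fluorescence was read (ex 380 nm, em 535 nm) and normalized to free-probe and complex controls.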

[23] = target: ATP-dependent DNA helicase Q1 (Homo sapiens) (UniProt P46063); assay: qHTS Validation Assay for Inhibitors of RecQ-Like Dna Helicase 1 (RECQ1) (AID 2353)
Outline: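 50 nM RECQ1T1 preincubated 15 min with compound in Tris pH 8.0 buffer with MgCl2, DTT, Tween-20 and 2.5 ug/ml poly(dI-dC); started with 200 nM TAMRA/BHQ-2 forked duplex and 2 mM ATP. Unwinding read as fluorescence (525/598 nm), two reads 2 h apart.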

[24] = target: RecQ-like DNA helicase BLM (Homo sapiens) (UniProt P54132); assay: qHTS Validation Assay for Inhibitors of Bloom's syndrome helicase (BLM) (AID 2364)
Outline: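 50 nM BLM preincubated 15 min at room temperature with compound in pH 8.0 Tris buffer containing 2.5 ug/ml poly(dI-dC); started with 200 nM TAMRA/BHQ-2 forked duplex and 2 mM ATP (final). Unwinding read as TAMRA fluorescence increase, two reads 2 h apart.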

[25] = Validation screen for small molecules that induce DNA re-replication in MCF 10A normal breast cells (AID 463097); note: nearly all actives have a fitted effect of over 60% in size
Outline: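 DNA re-replication was detected as a rise in nuclei with elevated Hoechst fluorescence after a 48 hr compound exposure of MCF 10A cells at 37 C.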

[26] = Quantitative high throughput screen for delayed death inhibitors of the malarial parasite plastid, 48 hour incubation (AID 488752); note: nearly all actives have a fitted effect of over 65% in size
Outline: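 Erythrocytes infected with firefly luciferase-expressing P. falciparum (2% hematocrit, 0.1% parasitemia) cultured with compound for 48 h at 37 C, 5% CO2, in RPMI 1640/0.5% Albumax. Growth inhibition read as loss of luminescence.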

[27] = target: M-phase phosphoprotein 8 (Homo sapiens) (UniProt Q99549); assay: qHTS Validation Assay for Inhibitors for MPP8 Chromodomain Interactions with Methylated Histone Tails (AID 488949);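 note: AlphaScreen signal from MPP8 chromodomain bound to biotinylated H3K9me3 peptide; top concentration of the series differs between compounds; nearly all actives have a fitted effect of over 55% in size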
Outline: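 Disruption of the preformed MPP8–trimethyl-H3K9 peptide complex (both 50 nM, 30 min, RT) is measured after 30 min compound exposure, using AlphaScreen proximity beads; aurintricarboxylic acid titration serves as plate control.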

[28] = target: Transient receptor potential cation channel subfamily V member 1 (Homo sapiens) (UniProt Q8NER1); assay: HTS Assay for Compounds that Act as Enhancers of the Vanilloid Receptor 1 (AID 488979)
Outline: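 TRPV1 cells loaded with Fluo-8 calcium dye; compound added and Ca2+ signal (ex 480/em 520 nm) followed 3 min, then capsaicin at EC20 added and read 2 more min to detect enhancement.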

[29] = target: Thyrotropin receptor (Homo sapiens) (UniProt P16473); assay: qHTS Assay for Antagonists of the Thyroid Stimulating Hormone Receptor (AID 488980)
Outline: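 Cells expressing human TSHR (HEK293) are dispensed in HBSS/HEPES containing 70 uM RO 20-1724, compound is added, then TSH at EC80 (4 nM final). Antibody in lysis buffer follows, 30 minutes at room temperature before HTRF detection.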

[30] = target: Thyrotropin-releasing hormone receptor (Homo sapiens) (UniProt P34981); assay: qHTS for Small Molecule Agonists and Allosteric Enhancers of Human TRH Receptor: Validation Screen for Agonists (AID 493127;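 active = calcium activation more than 3 SD above the typical response in the agonist read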); conditions: TRH receptor agonist cell assay; at 2 µM; stronger effect = higher value
Outline: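 TRHR cells loaded with fluo-8 calcium dye; FDSS kinetic fluorescence (Ex 480/Em 530) read at 1 s/cycle after 23 nL compound addition. Agonist-mode calcium response recorded before the 10 nM TRH (EC20) addition.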

[31] = target: Galactokinase (Homo sapiens) (UniProt P51570); assay: qHTS Validation Assay for Inhibitors of Human Galactokinase (GALK) (AID 493189)
Outline: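 Compounds were pin-transferred into ATP buffer, then GALK-galactose mix was added (final 5 nM enzyme, 100 uM galactose, 35 uM ATP). After 1 h at room temperature, remaining ATP was measured luminescently.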

[32] = Validation screen for small molecules that induce DNA re-replication in SW480 colon adenocarcinoma cells (AID 504364)
Outline: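 SW480 cells (250/well) exposed 48 h at 37 C, 5% CO2, then Hoechst-stained 40 min. Nuclear DNA content imaged by fluorescence scanning (405 nm excitation, 500-530 nm emission); re-replication scored as increased nuclei with elevated intensity.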

[33] = target: DNA dC->dU-editing enzyme APOBEC-3G (Homo sapiens) (UniProt Q9HC16); assay: qHTS for inhibitors of Vif-A3G interactions: Validation (AID 588379)
Outline: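 HeLa cells stably expressing Vif and A3G-eYFP, 700 cells/well, incubated overnight at 37 deg C, then exposed to compound overnight at 37 deg C. Inhibition of Vif-mediated degradation read as increased yellow fluorescence (Ex 488/Em 500-530) by laser-scanning cytometry.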

[34] = system: Zika virus NS2B-NS3 protease; assay: Primary screen GU AMC qHTS for Zika virus inhibitors (AID 1347154); note: nearly all actives have a fitted effect of over 70% in size
Outline: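 Unlinked Zika NS2B hydrophilic domain–NS3 protease complex at 25 nM in 10 mM Tris-HCl pH 8.0, 0.01% Tween 20, with an AMC peptide substrate. Fluorescence change (340/450 nm) over 15 min at room temperature, normalized to controls, fitted to 4-parameter Hill.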

[35] = Primary qHTS for small molecule stabilizers of the endoplasmic reticulum resident proteome: Secreted ER Calcium Modulated Protein (SERCaMP) assay (AID 1508630)
Outline: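 GLuc-SERCaMP-expressing SH-SY5Y cells, pretreated 16 h with compound, are challenged with thapsigargin to empty ER calcium stores; after 4 h, coelenterazine is added directly to the medium and luminescence is imaged.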

Glucocorticoid receptor (Homo sapiens), sequence (P04150 whole entry, looked up, the tested form may be a part): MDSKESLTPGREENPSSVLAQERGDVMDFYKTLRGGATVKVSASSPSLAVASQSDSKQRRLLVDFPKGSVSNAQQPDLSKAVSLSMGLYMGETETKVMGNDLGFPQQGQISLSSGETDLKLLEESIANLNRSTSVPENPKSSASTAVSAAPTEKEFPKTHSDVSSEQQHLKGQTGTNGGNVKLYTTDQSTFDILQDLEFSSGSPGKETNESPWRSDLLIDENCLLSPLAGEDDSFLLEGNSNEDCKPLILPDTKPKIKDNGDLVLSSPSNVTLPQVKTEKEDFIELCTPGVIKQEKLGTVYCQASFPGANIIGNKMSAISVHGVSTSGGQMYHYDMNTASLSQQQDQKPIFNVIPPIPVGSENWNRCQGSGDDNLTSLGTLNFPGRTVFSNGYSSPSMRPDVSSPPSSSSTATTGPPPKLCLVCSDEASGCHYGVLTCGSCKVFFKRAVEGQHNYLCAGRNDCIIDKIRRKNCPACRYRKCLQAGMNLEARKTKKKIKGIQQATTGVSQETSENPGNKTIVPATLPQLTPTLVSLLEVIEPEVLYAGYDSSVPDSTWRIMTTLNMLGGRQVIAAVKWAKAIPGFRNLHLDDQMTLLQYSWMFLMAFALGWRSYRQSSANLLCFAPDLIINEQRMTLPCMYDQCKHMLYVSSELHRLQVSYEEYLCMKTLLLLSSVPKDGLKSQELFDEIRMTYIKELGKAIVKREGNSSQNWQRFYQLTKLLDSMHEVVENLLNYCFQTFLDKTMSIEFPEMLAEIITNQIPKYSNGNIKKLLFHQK
Cytochrome P450 1A2 (Homo sapiens), sequence (P05177 whole entry, looked up): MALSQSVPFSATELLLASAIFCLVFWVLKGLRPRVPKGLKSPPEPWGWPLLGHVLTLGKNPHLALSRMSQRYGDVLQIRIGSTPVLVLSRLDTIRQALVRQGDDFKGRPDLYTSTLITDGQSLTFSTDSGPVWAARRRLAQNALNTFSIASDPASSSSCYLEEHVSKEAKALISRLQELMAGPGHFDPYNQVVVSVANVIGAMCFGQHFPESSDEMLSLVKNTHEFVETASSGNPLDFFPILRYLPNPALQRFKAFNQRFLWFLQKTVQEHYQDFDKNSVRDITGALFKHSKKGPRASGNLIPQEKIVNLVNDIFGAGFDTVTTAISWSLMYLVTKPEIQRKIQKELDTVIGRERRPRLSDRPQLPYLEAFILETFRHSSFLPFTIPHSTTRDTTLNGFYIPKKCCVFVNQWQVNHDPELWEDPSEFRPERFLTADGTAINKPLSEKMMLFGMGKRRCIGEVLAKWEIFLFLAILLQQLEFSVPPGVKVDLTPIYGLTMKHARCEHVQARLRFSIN
3',5'-cyclic-AMP phosphodiesterase 4B (Homo sapiens), sequence (Q07343 whole entry, looked up): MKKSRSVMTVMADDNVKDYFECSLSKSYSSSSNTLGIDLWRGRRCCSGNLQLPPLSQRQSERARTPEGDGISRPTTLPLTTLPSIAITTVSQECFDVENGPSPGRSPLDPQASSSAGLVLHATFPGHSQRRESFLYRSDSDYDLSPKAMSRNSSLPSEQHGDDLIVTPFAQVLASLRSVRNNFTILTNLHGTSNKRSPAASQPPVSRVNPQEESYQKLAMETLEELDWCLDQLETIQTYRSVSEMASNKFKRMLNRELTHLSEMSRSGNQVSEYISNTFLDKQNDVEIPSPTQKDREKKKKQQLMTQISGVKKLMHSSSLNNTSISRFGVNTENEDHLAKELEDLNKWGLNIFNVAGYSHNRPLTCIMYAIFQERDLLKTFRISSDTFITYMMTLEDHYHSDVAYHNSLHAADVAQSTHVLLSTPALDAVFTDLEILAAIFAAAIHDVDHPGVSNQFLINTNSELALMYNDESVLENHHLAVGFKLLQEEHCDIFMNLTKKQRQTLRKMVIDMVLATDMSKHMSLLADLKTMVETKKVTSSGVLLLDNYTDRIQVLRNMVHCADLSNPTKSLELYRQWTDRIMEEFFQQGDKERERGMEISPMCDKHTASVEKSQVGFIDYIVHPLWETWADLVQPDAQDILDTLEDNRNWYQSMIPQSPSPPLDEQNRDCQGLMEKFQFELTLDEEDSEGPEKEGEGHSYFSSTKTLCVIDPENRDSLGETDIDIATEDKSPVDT
Thyrotropin-releasing hormone receptor (Homo sapiens), sequence (P34981 whole entry, looked up): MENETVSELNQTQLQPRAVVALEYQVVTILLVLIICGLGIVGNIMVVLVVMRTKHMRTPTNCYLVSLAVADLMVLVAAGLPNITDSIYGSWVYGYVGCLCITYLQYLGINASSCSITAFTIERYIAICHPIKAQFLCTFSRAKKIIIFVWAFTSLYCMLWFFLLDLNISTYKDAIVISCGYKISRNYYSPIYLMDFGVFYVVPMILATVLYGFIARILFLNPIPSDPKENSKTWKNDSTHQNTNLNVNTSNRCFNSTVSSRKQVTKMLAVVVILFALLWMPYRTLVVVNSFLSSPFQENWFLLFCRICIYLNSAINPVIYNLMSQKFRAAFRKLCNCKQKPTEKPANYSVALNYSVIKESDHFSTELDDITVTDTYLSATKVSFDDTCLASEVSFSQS
Pyruvate kinase (Leishmania mexicana), sequence (Q27686 2-499 E452W): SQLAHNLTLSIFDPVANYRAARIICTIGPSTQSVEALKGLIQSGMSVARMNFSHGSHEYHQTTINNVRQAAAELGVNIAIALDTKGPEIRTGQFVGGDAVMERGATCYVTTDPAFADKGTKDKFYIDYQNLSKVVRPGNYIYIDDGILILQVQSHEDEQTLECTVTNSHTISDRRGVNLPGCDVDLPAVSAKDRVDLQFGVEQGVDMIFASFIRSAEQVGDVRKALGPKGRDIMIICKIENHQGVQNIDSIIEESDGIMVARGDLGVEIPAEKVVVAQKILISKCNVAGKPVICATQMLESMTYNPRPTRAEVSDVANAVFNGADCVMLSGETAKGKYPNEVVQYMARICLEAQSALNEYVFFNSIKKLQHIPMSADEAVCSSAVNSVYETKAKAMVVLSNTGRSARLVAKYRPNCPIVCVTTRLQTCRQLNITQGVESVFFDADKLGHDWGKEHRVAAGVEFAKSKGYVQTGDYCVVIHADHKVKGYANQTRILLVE
Thyrotropin receptor (Homo sapiens), sequence (P16473 whole entry, looked up): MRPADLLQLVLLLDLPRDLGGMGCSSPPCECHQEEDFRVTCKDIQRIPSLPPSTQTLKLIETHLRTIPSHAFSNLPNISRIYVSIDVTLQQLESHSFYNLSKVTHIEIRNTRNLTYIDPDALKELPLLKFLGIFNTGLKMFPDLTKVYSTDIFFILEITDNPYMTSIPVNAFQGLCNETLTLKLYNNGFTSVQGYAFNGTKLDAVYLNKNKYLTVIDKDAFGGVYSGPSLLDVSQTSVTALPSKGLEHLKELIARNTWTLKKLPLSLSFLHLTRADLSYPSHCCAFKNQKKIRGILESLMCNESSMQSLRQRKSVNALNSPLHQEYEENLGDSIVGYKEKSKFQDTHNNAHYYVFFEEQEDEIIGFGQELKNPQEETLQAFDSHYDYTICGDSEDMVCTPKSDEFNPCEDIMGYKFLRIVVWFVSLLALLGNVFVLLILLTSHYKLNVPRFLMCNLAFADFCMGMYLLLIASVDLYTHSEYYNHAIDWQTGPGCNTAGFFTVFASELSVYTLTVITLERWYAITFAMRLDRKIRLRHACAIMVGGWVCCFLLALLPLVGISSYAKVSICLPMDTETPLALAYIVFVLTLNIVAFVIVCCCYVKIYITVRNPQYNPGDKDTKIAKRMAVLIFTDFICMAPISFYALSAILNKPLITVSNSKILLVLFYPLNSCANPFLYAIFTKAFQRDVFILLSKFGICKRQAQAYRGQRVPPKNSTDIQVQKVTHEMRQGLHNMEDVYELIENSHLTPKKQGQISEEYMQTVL
DNA repair nuclease/redox regulator APEX1 (Homo sapiens), sequence (P27695 whole entry, looked up): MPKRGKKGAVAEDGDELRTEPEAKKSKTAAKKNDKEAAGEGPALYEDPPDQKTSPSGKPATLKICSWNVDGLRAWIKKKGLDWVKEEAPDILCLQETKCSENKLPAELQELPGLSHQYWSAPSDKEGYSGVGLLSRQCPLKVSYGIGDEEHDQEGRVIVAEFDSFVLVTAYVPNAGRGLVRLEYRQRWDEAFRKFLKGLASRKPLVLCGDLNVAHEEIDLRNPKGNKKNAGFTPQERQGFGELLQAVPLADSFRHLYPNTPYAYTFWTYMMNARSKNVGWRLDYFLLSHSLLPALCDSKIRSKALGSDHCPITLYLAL
Guanine nucleotide-binding protein G(i) subunit alpha-1 (Homo sapiens), sequence (P63096 whole entry, looked up): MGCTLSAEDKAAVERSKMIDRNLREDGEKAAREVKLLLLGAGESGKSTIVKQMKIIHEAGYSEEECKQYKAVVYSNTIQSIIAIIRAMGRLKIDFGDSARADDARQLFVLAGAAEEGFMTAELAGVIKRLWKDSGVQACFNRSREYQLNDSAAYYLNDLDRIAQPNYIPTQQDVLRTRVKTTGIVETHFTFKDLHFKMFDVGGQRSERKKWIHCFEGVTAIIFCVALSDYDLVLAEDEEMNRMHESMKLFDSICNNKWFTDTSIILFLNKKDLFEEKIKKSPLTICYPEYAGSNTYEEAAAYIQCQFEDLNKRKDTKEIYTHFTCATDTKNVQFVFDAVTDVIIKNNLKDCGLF
ATP-dependent DNA helicase Q1 (Homo sapiens), sequence (P46063 whole entry, looked up): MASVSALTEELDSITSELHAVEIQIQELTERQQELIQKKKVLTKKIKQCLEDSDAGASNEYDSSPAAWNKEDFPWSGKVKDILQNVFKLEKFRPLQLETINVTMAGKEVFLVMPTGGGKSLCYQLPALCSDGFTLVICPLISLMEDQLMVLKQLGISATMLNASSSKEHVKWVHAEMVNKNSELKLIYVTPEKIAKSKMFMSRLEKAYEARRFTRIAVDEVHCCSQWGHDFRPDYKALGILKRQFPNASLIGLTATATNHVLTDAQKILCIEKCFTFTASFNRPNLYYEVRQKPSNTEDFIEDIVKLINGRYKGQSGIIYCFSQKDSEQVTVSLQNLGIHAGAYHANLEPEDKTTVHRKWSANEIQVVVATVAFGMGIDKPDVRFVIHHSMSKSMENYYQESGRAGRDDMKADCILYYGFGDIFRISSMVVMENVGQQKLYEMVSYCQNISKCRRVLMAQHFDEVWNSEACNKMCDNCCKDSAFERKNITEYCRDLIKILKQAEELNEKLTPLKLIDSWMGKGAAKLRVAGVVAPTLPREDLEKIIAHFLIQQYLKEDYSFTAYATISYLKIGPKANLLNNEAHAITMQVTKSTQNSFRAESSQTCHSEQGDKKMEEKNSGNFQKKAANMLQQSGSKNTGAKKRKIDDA

O=C(OCCN1CCCCC1)c1c[nH]c2ccccc12
Potency [1]: 12.6 µM (active) and 15.8 µM (active)
activity change, negative = inhibition [2]: -11% (inactive)
activity, negative = inhibition [3]: -6.33% (inactive)
Potency [4]: > 46 µM (inactive)
Potency [5]: > 46 µM (inactive)
Potency [6]: inactive
Potency [7]: inactive
outcome [8]: inactive
Potency [9]: inactive
outcome [10]: inactive
outcome [11]: inactive
outcome [12]: inactive
activity change, negative = inhibition ([13]; at 57.5 µM (top of the series)): -1.63% (inactive)
max response ([13]; measured here: cell count channel max response): -19.5%
max response ([13]; measured here: lipid channel max response): -30.4%
Potency [14]: inactive
Potency [15]: inactive
Potency [16]: 10 µM (active)
Potency [17]: inactive
Potency [18]: inactive
Potency [19]: inactive
Potency [20]: 8.91 µM (active)
Potency [21]: inactive
outcome [22]: inactive
Potency [23]: inactive
Potency [24]: inactive
Potency [25]: inactive
Potency [26]: inactive
Potency [27]: inactive
outcome [28]: inactive
outcome [29]: inactive
activation [30]: 1.38% (inactive)
outcome [31]: inactive
outcome [32]: inactive
Potency [33]: inactive
Potency [34]: inactive
Potency [35]: inactive
